Our source for the Potency and outcome values is PubChem BioAssay (NCATS).

Assay [1] is described as follows: P-glycoprotein substrates identified in KB-8-5-11 adenocarcinoma cell line, qHTS therapeutic library screen (AID 1346987). Further: nearly all actives have a fitted effect of over 65% in size. Further: potency means the concentration at half of the fitted maximal effect. In a few lines:
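Luminescence from CellTiter-Glo, read 5 min after addition, quantified survival of KB-8-5-11 (P-gp-overexpressing) cells exposed to compounds for 72 h. AC50 was derived from concentration-response curves.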
In general terms: qHTS replaces the single test concentration by a dilution series.

Assay [2] has as its target Atrial natriuretic peptide receptor 2 (Homo sapiens) (UniProt P20594). Put plainly: Natriuretic polypeptide receptor (hNpr2) antagonism - Pilot subtype selectivity assay (AID 1347050; calls by dose curve). In a few lines: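 Luminescence from a genetically encoded cGMP luciferase biosensor in hNpr2-expressing HEK293 cells is read before and 20 min after adding 1 nM hNppC. Test compounds, in interplate 1:5 titrations, are added 30-50 min ahead of the agonist.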

Assay [3] can be described thus: NS1 protein of Zika virus - qHTS assay to identify small molecule inhibitors in human HEK 293 cells (AID 1347053). Further: series mostly up to about 46 µM; nearly all actives have a fitted effect of over 55% in size. In a few lines: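 Read-out is a two-antibody TR-FRET for ZIKV NS1, normalized between uninfected cells and infected cells. Compound added 1 h before MR766 infection at MOI 0.5; human HEK 293 cells incubated 24 h, 37 C.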
For assay [4], the target named is T1, Tyrosine-protein phosphatase non-receptor type substrate 1 (Homo sapiens) + Leukocyte surface antigen CD47 (Homo sapiens) (UniProt P78324+Q08722). Put plainly: CD47-SIRPalpha protein protein interaction - LANCE assay qHTS validation (AID 1347057; active means well fitted curve in the direction sought with a large enough effect in the signal ratio, with a control signal flat, not every such curve was filed as active; the % refers to the signal ratio; further: series mostly up to about 38 µM). In a few lines:
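Inhibition of soluble CD47/SIRPalpha ectodomain association by titrated compounds, measured as 665/615 nm time-resolved FRET ratio after sequential 30 min room-temperature incubations.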
In general terms: TR-FRET usually uses a lanthanide donor and a delayed reading to cut background.

Assay [5] concerns the target T1, Tyrosine-protein phosphatase non-receptor type substrate 1 (Homo sapiens) + Leukocyte surface antigen CD47 (Homo sapiens). The experiment in a line: CD47-SIRPalpha protein protein interaction - HTRF assay qHTS validation (AID 1347058; active means well fitted curve in the direction sought with a large enough effect in the signal ratio, not every such curve was filed as active; the % refers to the signal ratio; further: series mostly up to about 38 µM). A digest of the protocol:
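Soluble extracellular domains (6His-CD47, Avi-tag-biotinylated SIRPalpha) in PBS pH 7.4 with 0.05% IGEPAL CA-630. Compounds were preincubated 30 min at RT with CD47 and anti-His-Eu, then SIRPalpha and SAV-XL665 were added. TR-FRET 665/615 ratio.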

Assay [6] has the same target. Put plainly: CD47-SIRPalpha protein protein interaction - Alpha assay qHTS validation (AID 1347059).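 Further: bead proximity luminescence from CD47 binding SIRPalpha after compound preincubation with SIRPalpha.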 A digest of the protocol: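 SIRPalpha-biotin 25 nM + cpd, 30 min RT, dark; add CD47-His 12.5 nM, 30 min; add Ni-NTA/SAV beads 10 ug/mL, 30 min; AlphaScreen. Buffer PBS pH 7.4 + 0.05% IGEPAL CA-630. Non-biotinylated SIRPalpha as control inhibitor.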
For assay [7], the target named is Parathyroid hormone/parathyroid hormone-related peptide receptor (Homo sapiens) (UniProt Q03431). Put plainly: qHTS for PTHR1 Agonists: Optimization Screen against the NCGC LOPAC library (AID 1347079).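 Further: GloSensor cAMP luminescence in HEK-293 GP2 cells expressing human PTHR1 with IBMX.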 In a few lines:
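HEK-293 GP2 cells, PTHR1 + GloSensor cAMP; 3000 cells/well, o/n. Luciferin + IBMX 0.5mM each (stock), 1 hr 37C. Cpd titration, 1 hr 37C. Lum after 15 min RT. Ctrl M-PTH(1-15) top 10uM.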

Assay [8] in a line: qHTS of pediatric cancer cell lines to identify multiple opportunities for drug repurposing: Primary screen for TC32 cells (AID 1347089). Further: nearly all actives have a fitted effect of over 60% in size. A digest of the protocol: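 Luminescent CellTiter-Glo read-out of metabolically active TC32 cells after 48 h compound exposure. Primary: MIPE 11-point, 0.78 nM–46 µM; NPC 8-point, 0.59 nM–46 µM. Confirmatory: 11-point dilutions.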
Assay [9] in a line: qHTS of pediatric cancer cell lines to identify multiple opportunities for drug repurposing: Primary screen for DAOY cells (AID 1347090). Further: nearly all actives have a fitted effect of over 55% in size. Further: potency means the concentration at half of the fitted maximal effect. In a few lines:
(§1)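 Viability measured as metabolically active cells via CellTiter-Glo luminescence following 48 hours of compound exposure, 11-point dilutions in confirmatory testing. 500-1,000 cells/well plated 5 hours before dosing; controls were DMSO and 2.3 µM bortezomib.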

Assay [10] can be described thus: qHTS of pediatric cancer cell lines to identify multiple opportunities for drug repurposing: Primary screen for SJ-GBM2 cells (AID 1347091). Further: potency means the concentration at half of the fitted maximal effect. In a few lines:
as §1

A short description of assay [11]: qHTS of pediatric cancer cell lines to identify multiple opportunities for drug repurposing: Primary screen for A673 cells (AID 1347092). Further: nearly all actives have a fitted effect of over 45% in size. Further: potency means the concentration at half of the fitted maximal effect. A digest of the protocol:
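A673 cells (500-1,000 cells/well in growth media) were pre-incubated 5 h at 37 degrees C, then exposed to compounds for 48 h. Viability was read as CellTiter-Glo luminescence; concentration-response curves came directly from the primary screen.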

A short description of assay [12]: qHTS of pediatric cancer cell lines to identify multiple opportunities for drug repurposing: Primary screen for SK-N-MC cells (AID 1347093). Further: potency means the concentration at half of the fitted maximal effect. In a few lines:
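Metabolically active cells were quantified by ATP-dependent luminescence (CellTiter-Glo, 15 min at room temperature) following 48 h treatment. Cells had been plated at 500-1,000 per well and settled for 5 h beforehand.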

Assay [13] in a line: qHTS of pediatric cancer cell lines to identify multiple opportunities for drug repurposing: Primary screen for BT-37 cells (AID 1347094). Further: potency means the concentration at half of the fitted maximal effect. A digest of the protocol:
(§2)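 Phenotypic viability qHTS, 48 h compound exposure, CellTiter-Glo luminescence read-out; multi-concentration dosing so that potency and efficacy derive directly from the primary screen's curves.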

A short description of assay [14]: qHTS of pediatric cancer cell lines to identify multiple opportunities for drug repurposing: Primary screen for NB-EBc1 cells (AID 1347095). Further: potency means the concentration at half of the fitted maximal effect. A digest of the protocol:
as §2

The nature of assay [15]: qHTS of pediatric cancer cell lines to identify multiple opportunities for drug repurposing: Primary screen for U-2 OS cells (AID 1347096). Further: nearly all actives have a fitted effect of over 50% in size. Further: potency means the concentration at half of the fitted maximal effect. In a few lines: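 Viability after 48 h compound treatment at 37C, 500-1,000 cells/well, read as ATP luminescence with CellTiter-Glo. Primary screens used 11-point (MIPE, 0.78 nM-46 µM) or 8-point (NPC, 0.59 nM-46 µM) final concentrations; follow-up screens used 11-point dilutions.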

Assay [16] in a line: qHTS of pediatric cancer cell lines to identify multiple opportunities for drug repurposing: Primary screen for Saos-2 cells (AID 1347097). Further: nearly all actives have a fitted effect of over 40% in size. Further: potency means the concentration at half of the fitted maximal effect. In a few lines:
as §2

A short description of assay [17]: qHTS of pediatric cancer cell lines to identify multiple opportunities for drug repurposing: Primary screen for NB1643 cells (AID 1347099). Further: nearly all actives have a fitted effect of over 50% in size. Further: potency means the concentration at half of the fitted maximal effect. In a few lines:
as §2

The nature of assay [18]: Natriuretic polypeptide receptor (hNpr1) antagonism - Pilot counterscreen GloSensor control cell line (AID 1347045; calls by dose curve; further: series mostly up to about 38 µM). A digest of the protocol:
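Cells were first seeded and incubated overnight at 37C, then loaded with 2% GloSensor substrate for 2 h. Compounds were added for 30 min at room temperature, followed by a baseline read, 50 uM SNP and a final read after 20 min.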
Background: The purpose of a counterscreen is to sort out artefacts and off-target activity.

A short description of assay [19]: P-glycoprotein substrates identified in KB-3-1 adenocarcinoma cell line, qHTS therapeutic library screen (AID 1346986). Further: nearly all actives have a fitted effect of over 60% in size.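 Further: potency means the concentration at half of the fitted maximal effect; potency is for cytotoxicity meaning loss of cell viability.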 A digest of the protocol: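 In 1536-well format, 500 cells/well received pinned compound titrations and were incubated 72 h, 5% CO2. Viability was read by CellTiter-Glo; cytotoxic if AC50 < 10 uM and efficacy >50%.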
Assay [20] in a line: qHTS of pediatric cancer cell lines to identify multiple opportunities for drug repurposing: Primary screen for SK-N-SH cells (AID 1347098). Further: potency means the concentration at half of the fitted maximal effect; nearly all actives have a fitted effect of over 65% in size. In a few lines:
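Cells (500-1,000/well) rested 5 h, then received compounds for 48 h; metabolically active cells were measured by CellTiter-Glo luminescence. Final concentrations spanned up to 46 µM (MIPE, 11-point) or 0.59 nM-46 µM (NPC, 8-point) in primary screens, 11-point in follow-ups.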

Values joined by “and” are separate entries in the source; they are usually repeats but may differ in a detail not shown here. Identical values can stand only once. Inconclusive results are not listed. Active and inactive are the calls of the source. Unless noted, the call rests on the fitted dose curve; in most records, active means well fitted curve in the direction sought with a large enough effect; inconclusive means small, poorly fitted or top-dose-only effect, or another doubt; inactive means no such curve, though single readings can be large; an effect the other way counts as inactive or inconclusive.

Parathyroid hormone/parathyroid hormone-related peptide receptor (Homo sapiens), sequence (Q03431 whole entry, looked up): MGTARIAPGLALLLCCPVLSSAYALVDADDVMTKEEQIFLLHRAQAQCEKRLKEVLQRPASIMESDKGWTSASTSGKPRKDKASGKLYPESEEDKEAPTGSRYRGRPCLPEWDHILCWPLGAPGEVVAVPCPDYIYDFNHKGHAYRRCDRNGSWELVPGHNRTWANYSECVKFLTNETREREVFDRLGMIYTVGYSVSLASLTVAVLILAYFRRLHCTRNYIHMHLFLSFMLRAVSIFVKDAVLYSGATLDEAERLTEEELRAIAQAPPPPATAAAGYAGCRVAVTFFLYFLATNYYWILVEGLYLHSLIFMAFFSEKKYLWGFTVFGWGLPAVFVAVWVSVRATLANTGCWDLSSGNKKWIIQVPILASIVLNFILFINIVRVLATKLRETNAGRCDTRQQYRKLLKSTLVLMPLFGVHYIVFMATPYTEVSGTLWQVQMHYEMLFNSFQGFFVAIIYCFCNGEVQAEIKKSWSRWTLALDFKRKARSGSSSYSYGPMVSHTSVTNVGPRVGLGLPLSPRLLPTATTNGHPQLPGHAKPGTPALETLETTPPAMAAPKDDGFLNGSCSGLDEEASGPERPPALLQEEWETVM
Atrial natriuretic peptide receptor 2 (Homo sapiens), sequence (P20594 whole entry, looked up): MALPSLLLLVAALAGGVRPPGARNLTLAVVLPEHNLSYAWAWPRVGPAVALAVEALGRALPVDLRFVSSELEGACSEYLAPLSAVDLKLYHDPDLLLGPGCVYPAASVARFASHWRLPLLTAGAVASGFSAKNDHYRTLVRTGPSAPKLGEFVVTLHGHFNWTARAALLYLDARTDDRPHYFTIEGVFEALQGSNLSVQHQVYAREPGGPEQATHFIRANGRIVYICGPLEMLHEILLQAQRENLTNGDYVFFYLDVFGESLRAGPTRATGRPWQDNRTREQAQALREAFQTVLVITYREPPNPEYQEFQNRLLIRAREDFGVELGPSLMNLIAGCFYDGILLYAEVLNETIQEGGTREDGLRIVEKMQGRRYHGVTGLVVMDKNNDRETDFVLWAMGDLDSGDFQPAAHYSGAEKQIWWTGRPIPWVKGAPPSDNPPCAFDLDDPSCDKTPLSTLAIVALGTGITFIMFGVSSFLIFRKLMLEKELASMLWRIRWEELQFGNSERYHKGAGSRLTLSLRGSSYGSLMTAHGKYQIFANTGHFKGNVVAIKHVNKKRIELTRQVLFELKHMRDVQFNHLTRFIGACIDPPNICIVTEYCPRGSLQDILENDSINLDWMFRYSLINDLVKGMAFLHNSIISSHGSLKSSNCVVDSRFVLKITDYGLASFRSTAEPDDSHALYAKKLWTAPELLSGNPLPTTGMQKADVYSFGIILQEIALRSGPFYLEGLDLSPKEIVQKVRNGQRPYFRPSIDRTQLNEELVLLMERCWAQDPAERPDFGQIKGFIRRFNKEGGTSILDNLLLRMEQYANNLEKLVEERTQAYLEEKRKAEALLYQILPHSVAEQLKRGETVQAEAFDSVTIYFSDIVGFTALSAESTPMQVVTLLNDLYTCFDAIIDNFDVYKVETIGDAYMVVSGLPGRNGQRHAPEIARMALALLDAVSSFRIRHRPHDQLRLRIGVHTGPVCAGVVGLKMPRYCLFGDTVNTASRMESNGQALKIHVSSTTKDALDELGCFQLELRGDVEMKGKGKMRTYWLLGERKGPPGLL
T1 sequence (P78324 whole entry, looked up, the tested form may be a part): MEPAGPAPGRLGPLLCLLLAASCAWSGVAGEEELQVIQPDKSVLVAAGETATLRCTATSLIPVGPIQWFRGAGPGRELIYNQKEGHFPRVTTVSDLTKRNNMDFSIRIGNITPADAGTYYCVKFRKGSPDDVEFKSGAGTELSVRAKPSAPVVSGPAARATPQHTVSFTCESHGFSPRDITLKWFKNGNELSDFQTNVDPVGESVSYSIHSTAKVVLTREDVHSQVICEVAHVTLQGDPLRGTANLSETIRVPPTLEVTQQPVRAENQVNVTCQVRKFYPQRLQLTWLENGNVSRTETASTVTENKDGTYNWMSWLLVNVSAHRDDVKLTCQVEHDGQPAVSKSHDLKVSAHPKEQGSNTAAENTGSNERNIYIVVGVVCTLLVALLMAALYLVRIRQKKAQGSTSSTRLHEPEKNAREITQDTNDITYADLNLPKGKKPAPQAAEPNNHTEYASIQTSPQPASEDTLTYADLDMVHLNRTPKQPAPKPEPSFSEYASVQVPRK
T1 sequence (Q08722 whole entry, looked up, the tested form may be a part): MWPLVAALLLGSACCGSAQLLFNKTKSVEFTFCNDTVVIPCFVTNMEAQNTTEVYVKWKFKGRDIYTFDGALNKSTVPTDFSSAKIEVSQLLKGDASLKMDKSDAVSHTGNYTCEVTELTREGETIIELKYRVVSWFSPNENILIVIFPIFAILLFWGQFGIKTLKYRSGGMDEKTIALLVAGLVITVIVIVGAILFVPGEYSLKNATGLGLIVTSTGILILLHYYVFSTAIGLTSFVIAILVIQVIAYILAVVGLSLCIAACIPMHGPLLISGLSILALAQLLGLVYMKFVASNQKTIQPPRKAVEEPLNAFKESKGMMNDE

As for `NC(N)=Nc1nc(CSCC/C(N)=N/S(N)(=O)=O)cs1`, the Potency entry in [1], in assay [3], in assay [8], in assay [9], in [10] and in assay [11] was “inactive” each time. Further, the Potency result in assay [12], in assay [13], in assay [14], in assay [15], in [16] and in assay [17] was “inactive” throughout. Besides, the result in assay [2], in assay [4], in assay [5], in assay [6] and in [7] was inactive.
On to `O=c1cc(-c2ccc(O)cc2)oc2cc(O)cc(O)c12`, for which the Potency entry in assay [1] and in assay [8] was “inactive” in each case. The outcome in assay [2], in assay [4], in assay [6] and in assay [7] was inactive. Further, the Potency is 14800 nM (active) in [9]; 1320 nM (active) in [10]; 1180 nM (active) in [11]; 3060 nM (active) in assay [13]; 4690 nM (active) in assay [14]; 14800 nM (active) in assay [16]. In addition, in assay [17], the Potency was 469 nM (active).
Regarding `O=C1NCC2(CCN(CCc3ccccc3)CC2)O1`, the Potency entry in assay [1], in assay [18], in assay [3], in assay [8], in assay [9] and in [10] was “inactive” in each case. Besides, the Potency result in assay [11], in assay [12], in [13], in [14], in assay [15] and in [16] was “inactive” throughout. In addition, the Potency result in [17] was “inactive”. Besides, the result in [2], in assay [4], in [5], in [6] and in assay [7] was inactive.
In the case of `CC(C)(C)c1ccc(C(O)CCCN2CCC(C(O)(c3ccccc3)c3ccccc3)CC2)cc1` (centres undefined), in assay [1], the Potency is 13 µM (active) and 18.4 µM (active). Besides, the outcome in [2], in assay [4], in [5], in assay [6] and in assay [7] was inactive. Besides, the Potency entry in [3], in assay [8], in assay [11], in [12], in [13] and in assay [14] was “inactive” in each case. Moreover, the Potency result in assay [15] and in assay [16] was “inactive” throughout.
As to `Cc1ccc([C@@H]2O[C@H](CO)[C@@H](O)[C@H](O)[C@@H]2O)cc1Cc1ccc(-c2ccc(F)cc2)s1`, the Potency result in assay [19], in [1], in [8], in assay [9] and in [14] was “inactive” throughout. The Potency in assay [16] was 14800 nM (active).
On to `Nc1ncnc2c1ncn2[C@@H]1O[C@H](CO)C[C@@H]1O`, for which the Potency result in [19], in assay [3], in [8], in assay [10], in [13] and in assay [16] was “inactive” each time.
Turning to `CO[C@@H](C(=O)N1Cc2[nH]nc(NC(=O)c3ccc(N4CCN(C)CC4)cc3)c2C1)c1ccccc1`, the Potency in assay [19] was 1300 nM (active); in assay [10] it was 187 nM (active); in assay [11] it was 5900 nM (active); in [12], 118 nM (active); in assay [15], 18700 nM (active); in [16], 833 nM (active). Besides, the Potency in assay [20] is 2150 nM (active); in assay [17], 118 nM (active). The Potency result in assay [3] was “inactive”.
As to `CC=CC(=O)N(CC)c1ccccc1C`, the Potency result in [1], in [3], in assay [8], in assay [9], in assay [10] and in assay [11] was “inactive” in each case. The Potency entry in assay [12], in [15] and in assay [16] was “inactive” throughout. The Potency in [13] is 30600 nM (active); in [14] it was 14800 nM (active).
